# In ChEMBL document CHEMBL3988442, “University of Dundee, Small-Polar-MMV Screening Library” (2021):
# Biological target: AMP-activated protein kinase, AMPK (Homo sapiens) (UniProt P54646+O43741+P54619+Q9UGJ0+Q9Y478+Q13131+Q9UGI9)
# Experiment: AMP-dependent Kinase enzyme assay. An in vitro enzyme assay that detects ADP turnover that is directly proportional to AMPK activity. This uses naive AMPK that is activated during the assay with MK-8722
# Format: functional
# Design: scale not given: direction of the effect not stated beside the values
# Conditions: 30 µM
row,SMILES,Percent Effect [%]
1,CCn1cnnc1CCNC(=O)c1ccc(Br)cc1F,-0.992
2,CCCN(CCO)C(=O)c1cc(COc2ccc3c(c2)CCCC3)on1,5.46
3,O=C(CNC(=O)c1ccccc1I)NCc1ccccc1F,4.78
4,CNC(=O)c1ccnc(N2CCCC(COc3cccc(C)c3)C2)c1 (centres undefined),29.8
5,Cn1ccc(NC(=O)CN2CCN(C3CCCC3)C(=O)C2)n1,4.97
6,c1ccc(C2CN(C3CC3)CC3(CCN(Cc4cscn4)CC3)C2)cc1 (centres undefined),4.81
7,CN(Cc1nncn1C)C(=O)c1cc(COc2ccccc2)[nH]n1,-7.68
8,Cc1ccc(N2CCCC(Nc3nn4cc(C)nc4s3)C2)nn1 (centres undefined),8.12
9,Cc1cc(C)n2cc(CN3CCC(N4CCN(C)C4=O)CC3)nc2n1,5.03
10,Cc1cc(C)n(CCCN(C)c2cc(C3CC3)ncn2)n1,6.65
11,Cc1cc(CNC(=O)c2cc(NC(=O)C(C)C)ccc2Cl)no1,4.16
12,Cc1ncn(CCNC(=O)Nc2ccc(OC(F)(F)F)cc2)c(=O)c1C,2.14
13,Cc1nc(C(NC(=O)CN(C)C(C)C)c2ccccc2F)no1 (centres undefined),-4.35
14,CO[C@@H]1CCC[C@@H](NC(=O)c2cccc(F)c2)[C@H]1O,10.3
15,Cc1n[nH]c(C)c1CCNC(=O)Nc1ccc2c(c1)COC2,11.6
16,CN(CCc1ccccn1)CCc1nccs1,0.423
17,CCn1nc(C)c(NC(=O)CN(C)C(C)c2nccs2)c1C (centres undefined),-6.11
18,COc1cc(COCC2CCN(Cc3cccnc3)CC2)cc(OC)c1,1.38
19,Cc1ccc(OCc2occc2C(=O)N2C[C@@H]3[C@@H](CN(C)C)[C@@H]3C2)cc1,14
20,CCOCC(=O)N1CCC(C)(c2nccs2)CC1,6.62
21,Cc1nonc1CN1CC[C@@](O)(C2CCC2)[C@H](C)C1,-1.54
22,O=C(NCc1nncn1C1CC1)c1ccccc1Oc1cccnc1,-0.563
23,Cc1ccc(CNC(=O)c2ccc(=O)n(C)n2)c(OCC2CC2)c1,14.4
24,Cc1cc(C(=O)NCCN2CCCCC2C)nn1C(C)(C)C (centres undefined),1.65
25,O=C1CC[C@@H](C(=O)N2CCC(Cn3cc(C4CCCCC4)nn3)CC2)N1,4.87
26,O=C(CN1CCC(c2nnc(C(F)(F)F)o2)CC1)Nc1cccnc1,-5.12
27,CCc1oc(C(=O)NC(C)c2ncn[nH]2)cc1CN1CCCC1 (centres undefined),-1.83

row,SMILES,Percent Effect [%]
1,CCc1csc(CNc2cc(C)nc(-c3cccnc3)n2)n1,18.4
2,CCCOc1cccc(OCc2ccon2)c1,4.13
3,Cn1ccnc1C1(O)CCN(C(=O)Cc2ccccc2)CC1,13.3
4,CN(C)c1ncccc1NC(=O)COC1CCCC1,6.19
5,CNc1cc2c(nn1)CCN(C(=O)c1ccc(-n3cccn3)nc1)C2,-15.7
6,O=C(CCC1CCCC1)N1C[C@H]2CC[C@@H]1CN(Cc1ccncc1)C2,6.08
7,CCOc1ccccc1CN(C)C(C)c1nc(-c2cccnc2)no1 (centres undefined),1.83
8,CCOCC(C)(C)NC(=O)Nc1cc(F)ccc1OC,1.04
9,CC(C)NC(=O)C1(Cc2ccccc2-c2ccccc2)CCCNC1 (centres undefined),13.9
10,CCC(=O)N1CCOC(c2cc(Nc3nncs3)cc(C)n2)C1 (centres undefined),23
11,Cc1cc(CN(C)C(C(=O)O)c2ccc(C(C)(C)C)cc2)on1 (centres undefined),8.61
12,CCC(CO)NC(=O)c1cc(COc2ccc(OC)cc2Cl)[nH]n1 (centres undefined),-8.13
13,COc1ccc(S(=O)(=O)Nc2cccnc2-n2cncn2)cc1C,-0.234
14,CCc1noc(CN2CCN(C(=O)OC(C)(C)C)C(C)C2)n1 (centres undefined),6.06
15,CCCN1CCC(N2CCC(Cn3cc(C4CC4)nn3)CC2)CC1,2.68
16,CCS(=O)(=O)NCc1nc(C)cc(N2CCCC2)n1,2.4
17,Cn1ccc(C(=O)N2CCCC2c2cc(CO)[nH]n2)n1 (centres undefined),20.7
18,Cc1ncsc1C(=O)OCCN1CCCCCC1=O,5.73
19,COc1cccc2c1OCC(Cc1cc(C(=O)N3CCCC3)ccn1)C2 (centres undefined),5.36
20,COCCN1C[C@H]2CC[C@@H]1CN(C(=O)CCc1c(C)nn(C)c1C)C2,-4.69
21,CNC(=O)c1cn2cc(-c3cccc(Cl)c3)n(CC=C(C)C)c(=O)c2n1,2.79
22,O=C(NCc1cccnc1N1CCCC(O)C1)c1ccc2[nH]nnc2c1 (centres undefined),-3.08
23,Cc1cc(CN2CCC(c3cc(Cc4ccccc4)n[nH]3)CC2)[nH]n1,-6.49
24,N#Cc1ccc(CN(CC(N)=O)Cc2cccc(F)c2)cc1,-6
25,Cc1cnc(CN(C)Cc2cccc(OC(F)(F)F)c2)cn1,-3.05
26,O=C(c1cnnn1-c1ccccc1)N1CCCC(c2ccn[nH]2)C1 (centres undefined),-5.43
27,CN1CCCC1CCNC(=O)c1ccccc1-n1cnc(CN)c1 (centres undefined),7.02
